In the library only some 3.8% were active in any assay of this set; here they are far more common.
tim23-1 inh: growth inhibitors of tim23-1 mutant yeast, primary screen, luminescence, uHTS | inhibition, % at 20 µM | AID 463212, 2010 | 330,000 compounds, 1.3% hits | S. cerevisiae tim23-1 growth, BacTiter-Glo luminescence, 24 h;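 active = growth inhibition of the mutant yeast at or above 50%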;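 also: temperature-sensitive mutant grown at 25 °C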
TIM10 inh: growth inhibitors of isogenic TIM10 control yeast, primary screen, counter-screen for tim10-1 yeast inhibitor project, luminescence, uHTS; inhibition, % at 10 µM; AID 463195, 2010; 330,000 compounds, 1.4% hits; S. cerevisiae TIM10 strain growth, BacTiter-Glo luminescence, 24 h;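 active = inhibition of 40% or more at the single tested concentration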;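 also: wild-type TIM10 isogenic control strain grown at permissive 25 °C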
NALP3 yeast inh: NALP3 inflammasome inhibitors in reconstituted yeast, primary screen, luminescence, uHTS | AID 2825, 2010 | 330,000 compounds, 0.39% hits | inhibition, % at 10 µM | Yeast reconstituted NLRP3/ASC/caspase-1, beta-gal luminescence, 24 h;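 active = inhibition of 50% or more; inactive = inhibition below 50%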
tim10-1 inh: growth inhibitors of tim10-1 mutant yeast, primary screen, luminescence, uHTS; S. cerevisiae tim10-1 ts strain growth, BacTiter-Glo, 24 h; inhibition, % at 20 µM; 330,000 compounds, 2.2% hits; AID 463190, 2010;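 active = inhibition of at least 40%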;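 also: mutant grown at 25 °C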
CR mimetic SO: reduction of superoxide in aged yeast, primary screen, HTS; S. cerevisiae aged cells, superoxide DHE fluorescence; hits give low values; superoxide response (% of plate mean), % at 10 µM; 330,000 compounds, 0.18% hits; AID 2690, 2010;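 active = superoxide response under a set limit, about three screen SD below normal, cut at about 65% in these data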;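 also: yeast aged for seven days with compound at 30 °C before DHE staining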
tim23-1 conf: tim23-1 mutant yeast growth inhibitors, confirmation, luminescence, single concentration; inhibition, % at 20 µM; 4,400 compounds, 83% hits; S. cerevisiae tim23-1 growth, BacTiter-Glo luminescence, 24 h; shares compounds with tim23-1 inh;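 active = inhibition above about 39% in either of two replicate wells at 20 µM, limit read from the data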;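 also: temperature-sensitive tim23-1 mutant grown at 25 °C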
Large screens that a line does not name were inactive (follow-up assays come after a bar, where shown).

Oc1ccc2ccccc2c1/C=N/Nc1nnc(-c2ncc[nH]2)c2ccccc12	tim23-1 inh 69 | tim23-1 conf 65
FC(F)(F)c1ccc(C2Nc3cccc4cccc(c34)N2)cc1	none (no result: CR mimetic SO)
O=c1oc(-c2ccccc2[N+](=O)[O-])nc2ccccc12	tim23-1 inh 55.5 | tim23-1 conf 50.5
CC1C(=O)N2CCCc3cc(NC(=O)C(=O)NCc4cccnc4)cc1c32 (stereo unspecified)	none
Cc1ccc(-c2nnc(NC3CCCC3)s2)cc1	tim23-1 inh 53 | tim23-1 conf 42
CCCOc1ccccc1OCC(=O)Nc1ccc(S(=O)(=O)N2CCCC2)cc1	none
CCCn1c(SCC(=O)N(C2CCCCC2)C2CCS(=O)(=O)C2)n[nH]c1=O (stereo unspecified)	none
CCN=c1scc(-c2ccc(F)cc2)n1/N=C/c1ccccn1	tim23-1 inh 58 | tim23-1 conf 70
COC(=O)c1cn(C(=O)c2ccc(C)cc2)c2ccccc12	none
COc1cc(NC(=O)CCCNC(=O)Cn2cnc3sc(C)c(C)c3c2=O)cc(OC)c1OC	none
CC(=O)N/C(=C\c1ccccc1)C(=O)OCC(=O)NC1CCCC1	none
C/C(=N\N(c1ccccc1)c1ccccc1)c1ccc(O)cc1	tim23-1 inh 54 | tim23-1 conf 44
COc1ccc(NC(=S)N2CCC(c3ccccc3)C2)cc1 (stereo unspecified)	none
COC(=O)c1c(NS(C)(=O)=O)sc2c1CCCC2	none
Cc1[nH]c(-c2ccc(F)cc2)cc1C(=O)N1CCN(c2cccc(Cl)c2)CC1	tim23-1 inh 54 | tim23-1 conf inactive
COc1ccc(C(=O)N/N=C\c2coc3ccccc3c2=O)cc1	tim23-1 inh 51 | tim23-1 conf 43
COc1ccc(-c2csc(CCn3nc(C)cc3C)n2)cc1OC	none
Cc1oc2cc(O)cc(O)c2c(=O)c1-c1ccc2c(c1)OCCCO2	tim23-1 inh 65 | tim23-1 conf 53
Cc1cccc(/C=C2/S/C(=N/N=C3\CC4CCC3(C)C4(C)C)NC2=O)c1 (stereo unspecified)	none
COc1ccc(C2CC(=O)Oc3cc(O)ccc32)cc1 (stereo unspecified)	tim23-1 inh 57 (no result: NALP3 yeast inh) | tim23-1 conf 46
COc1cccc(CN2CCC(C(=O)N3CCC(C)CC3)CC2)c1	none
O=Cc1cc2cc3c(cc2nc1Cl)OCCO3	tim23-1 inh 73 | tim23-1 conf 52
CCCCCCn1c(=O)c(-c2ccccc2)c(O)c2ccccc21	tim23-1 inh 50 | tim23-1 conf 44
CP(=O)(Nc1cc(Cl)ccc1Cl)c1nc2c(s1)CCCC2 (stereo unspecified)	none
O=C(OCc1c(-c2ccccc2)ncc2ccccc12)c1ccco1	tim23-1 inh 55 | tim23-1 conf inactive
O=C(Cc1ccc([N+](=O)[O-])cc1)NCc1ccccn1	none
Nc1nc2c(s1)CCc1c-2cnn1-c1ccccc1	tim23-1 inh 62 | tim23-1 conf 61
COc1ccc(S(=O)(=O)N2CCCC2)cc1OC	none
O=C(CCc1ccccc1)Oc1ccccc1[N+](=O)[O-]	tim23-1 inh 57 | tim23-1 conf 67
NC(N)=N/N=C/c1ccc(OCc2ccccc2)c(OCc2ccccc2)c1	tim23-1 inh 60 | tim23-1 conf 49
Clc1ccc(-c2cn3cccnc3n2)cc1	tim23-1 inh 53 | tim23-1 conf inactive
Oc1ccc2ccccc2c1/C=N/c1nccs1	tim23-1 inh 57 | tim23-1 conf 60
NNC(=O)c1csc(-c2ccc(C(F)(F)F)cc2Cl)n1	none
CC(C)C1NCCc2c1sc1ccccc21 (stereo unspecified)	none
O=C(COC(=O)c1ccc(Br)o1)Nc1ncc(Cl)cc1Cl	none
N=c1c2c(-c3ccccc3)c(-c3ccccc3)n(Cc3ccco3)c2ncn1Cc1ccco1	tim23-1 inh 66 | tim23-1 conf 44
